CYP2C9 inhib = blocks human cytochrome P450 2C9; P11712; CYP2C9 Supersomes, luciferin-H conversion, luminescence; inhibition, % at 5 µM; actives 20% (n = 96,000);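 active means blocking of liver enzyme CYP2C9 beyond about 50% at 5 µM, limit read from the data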
Target sequence (P11712 whole entry, looked up): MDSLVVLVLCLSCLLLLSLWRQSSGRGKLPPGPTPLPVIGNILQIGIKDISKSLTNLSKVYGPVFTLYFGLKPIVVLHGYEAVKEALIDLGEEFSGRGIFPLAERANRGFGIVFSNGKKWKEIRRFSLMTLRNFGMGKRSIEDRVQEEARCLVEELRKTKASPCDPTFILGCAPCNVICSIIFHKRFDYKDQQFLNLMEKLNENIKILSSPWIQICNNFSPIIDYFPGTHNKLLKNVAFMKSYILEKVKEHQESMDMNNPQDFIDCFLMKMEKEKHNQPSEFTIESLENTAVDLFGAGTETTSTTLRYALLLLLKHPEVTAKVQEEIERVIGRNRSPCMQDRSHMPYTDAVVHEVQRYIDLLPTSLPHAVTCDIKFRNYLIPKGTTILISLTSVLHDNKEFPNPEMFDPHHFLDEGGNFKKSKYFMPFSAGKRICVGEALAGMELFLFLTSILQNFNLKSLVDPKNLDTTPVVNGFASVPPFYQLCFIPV
CYP2C19 inh = blocks human cytochrome P450 2C19 | inhibition, % at 5 µM | AID 778 | P33261 | actives 21% (n = 96,000) | CYP2C19 Supersomes, luciferin-H EGE luminescence, 30 min;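 active means CYP2C19 inhibition above a set limit at 5 µM in the primary screen, cut at about 50% in these data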;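 further: plate controls were negative control wells for no effect and 2.5 mM tranylcypromine positive control for full effect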
Measles CPE = protection of cells from measles virus | AID 841 | Measles virus-infected cells, CPE protection, absorbance | protection (pct of control), % at 4 µM | actives 1.5% (n = 140,000); in the data active means protection mostly above about 24%, no sharp cut-off; inactive means mostly below about 26%
CYP2C9 act = activators of human CYP2C9; recombinant CYP2C9, luciferin-H conversion, luminescence; stronger effect = higher value; factor 1 = untreated enzyme, 0 = blocked; P11712; actives 1.4% (n = 96,000); activation factor at 5 µM; AID 1024;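 active means activation factor of 2 or more for CYP2C9 at a 5 µM dose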;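 further: 0 = sulfaphenazole-blocked wells and 1 = vehicle-only wells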
CYP2C19 activ = increases human CYP2C19 enzyme activity | recombinant CYP2C19, luciferin-H EGE luminescence; stronger effect = higher value; 0 = fully inhibited enzyme, 1 = untreated enzyme | activation factor at 5 µM | 96,000 tested, under 10 active | AID 1025;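 active means activation factor of at least 2 at 5 µM in the primary screen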;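 further: 0 = wells with 2.5 mM tranylcypromine and 1 = vehicle-only wells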
An asterisk follows results filed as active; . = not tested or not shown. Hits are enriched below; roughly 22% of the tested compounds scored in any of these assays.

SMILES | CYP2C9 inhib | CYP2C19 inh | Measles CPE | CYP2C9 act | CYP2C19 activ
COc1cccc(C(=O)NCc2nnc(SCC(=O)Nc3nccs3)n2-c2ccccc2)c1 | . | . | 4 | . | .
CCOC(=O)C1=C(C)Nc2ncnn2C1/C=C/c1ccccc1 (configuration not stated) | 63* | 57* | 12 | 0.4 | 0.4
Cc1sc2ncn(CC(=O)OCC(=O)NC(C)(C)C)c(=O)c2c1C | 36 | 26 | 3 | 0.6 | 0.7
CCCOc1c(OC)cccc1C1CC(=O)Nc2cc3c(cc21)OCCO3 (configuration not stated) | 68* | 44 | 21 | 0.3 | 0.6
CCCCn1c(-c2ccco2)nc2ccccc2c1=O | 24 | 29 | 8 | 0.8 | 0.7
O=C(c1ccccc1)N1CCN2C(=O)c3ccccc3C12c1ccc(Cl)cc1 (configuration not stated) | 31 | 63* | 7 | 0.7 | 0.4
O=C(Nc1ccccc1OC(=O)c1ccc(Cl)cc1)c1ccc(Cl)cc1 | . | . | 79* | . | .
CN1CCN(C(=O)c2cn(-c3ccccc3)nc2-c2cccnc2)CC1 | -30 | -2 | 5 | 1.3 | 1
COc1ccc(CN(C(=O)c2ccccc2OC)C2CCS(=O)(=O)C2)cc1 (configuration not stated) | 10 | 14 | 21 | 0.9 | 0.9
CN(C(=O)C1CCCO1)c1nnc(-c2ccncc2)s1 (configuration not stated) | 14 | 98* | 4 | 0.9 | 0
COC(=O)c1ccc(C2C(Oc3ccccc3)C(=O)N2CCc2ccc(F)cc2)cc1 (configuration not stated) | 8 | -7 | 6 | 0.9 | 1.1
COC(=O)c1ccccc1NC(=O)Cn1ccnc1 | 84* | 100* | 5 | 0.2 | 0
CC(=O)Nc1cc(S(=O)(=O)Nc2ccc(C)cc2)c(C)cc1C | 19 | 13 | 3 | 0.8 | 0.9
CCC(C)n1c(SCC(=O)Nc2ccccc2C(F)(F)F)nc2ccsc2c1=O (configuration not stated) | 72* | 46 | 20 | 0.3 | 0.5
CC(c1ccccc1)C1C(C#N)=C(N)OC2=C1C(=O)CCC2 (configuration not stated) | 19 | 62* | 3 | 0.8 | 0.4
CC1CCC(C(=O)NC(C(=O)NCc2ccccn2)C(C)C)CC1 (configuration not stated) | 13 | 12 | 20 | 0.9 | 0.9
Cc1cc(C)cc(NC(=O)CSc2nc3ccncc3[nH]2)c1 | 76* | 63* | 3 | 0.2 | 0.4
COc1ccccc1N1CSC2=C(C#N)C(c3ccc(SC)cc3)CC(=O)N2C1 (configuration not stated) | 88* | 34 | 24 | 0.1 | 0.7
CC(C)C(=O)Nc1cc(C(F)(F)F)ccc1N1CCOCC1 | 21 | 11 | 2 | 0.8 | 0.9
Cn1c(SCC(=O)N2CCN(c3ccccc3)CC2)nnc1-c1c[nH]c2ccccc12 | 16 | 54* | 5 | 0.8 | 0.5
C=CCn1c(SCC(=O)Nc2nnc(CC)s2)nnc1-c1cccnc1 | 0 | -7 | 5 | 1 | 1.1
Cc1ccc(NC(=O)c2scc3c2CCCC3)cc1 | . | . | 20 | . | .
O=C(COC(=O)c1c2c(nc3ccccc13)CCCC2)Nc1ccc2c(c1)OCO2 | 77* | 76* | 6 | 0.2 | 0.2
COC(=O)c1ccc(OCC(O)Cn2nnc3ccccc32)cc1 (configuration not stated) | 82* | 81* | 5 | 0.2 | 0.2
Cc1cc(C(C)(C)C)cc(C)c1COC(=O)C1CCC(=O)N1 (configuration not stated) | 34 | 63* | 5 | 0.7 | 0.4
SMILES | CYP2C9 inhib | CYP2C19 inh | Measles CPE | CYP2C9 act | CYP2C19 activ
Cc1nc([N+](=O)[O-])c(Br)n1CC(=O)c1ccc2ccccc2c1 | 76* | 54* | 9 | 0.2 | 0.5
CCSc1nc(-c2ccc(OC)cc2)ccc1C#N | 90* | 63* | 16 | 0.1 | 0.4
COC(=O)c1ccc(Cn2nc(C)c(Cl)c2C)o1 | 9 | 23 | 11 | 0.9 | 0.8
CCOc1ccccc1OCCOc1ccc(F)cc1 | -9 | 57* | 10 | 1.1 | 0.4
O=C(/C=C/Nc1ccc(F)cc1F)c1cccs1 | . | . | 16 | . | .
COc1cccc(NS(=O)(=O)c2ccc3[nH]cc(C(=O)NC4CC4)c(=O)c3c2)c1 | 52* | 13 | 4 | 0.5 | 0.9
CCn1c(SCC(=O)Nc2ccc3c(c2)OCCO3)nnc1-c1cccs1 | 52* | 33 | 8 | 0.5 | 0.7
O=[N+]([O-])c1ccc(Sc2cccc3cccnc23)cc1 | 42 | 84* | 16 | 0.6 | 0.2
CCOC(=O)c1cccnc1SC(CC)C(=O)NCc1ccco1 (configuration not stated) | 70* | 68* | 12 | 0.3 | 0.3
O=C(OC(C(=O)NC1CCCCC1)c1ccccc1)c1ccco1 (configuration not stated) | . | . | 4 | . | .
COc1ccc(NC(=O)CSc2ncnc3c2cnn3Cc2ccccc2)cc1OC | 34 | 18 | 21 | 0.7 | 0.8
Cc1cccc(-c2noc(CN(C(=O)c3c(-c4ccccc4Cl)noc3C)C(C)C)n2)c1 | 63* | 91* | 7 | 0.4 | 0.1
Cc1nc(-c2ccccc2)sc1C(=O)CSc1ccc(Cl)cc1 | 77* | 4 | 14 | 0.2 | 1
CCOc1ccc(N/C=C/C(=O)c2ccc(OC)cc2)c([N+](=O)[O-])c1 | -200 | 26 | 4 | 3* | 0.7
Cc1ccc(S(=O)(=O)N2CCCCC2)cc1NC(=O)c1ccc2c(=O)n3c(nc2c1)CCCCC3 | . | . | 7 | . | .
CCOc1c2ccc(C(=O)NCc3ccc(OC(F)(F)F)cc3)cc2nn1CC | 6 | 8 | -1 | 0.9 | 0.9
Cc1ccc(C)c(N(CC(=O)NCCSCc2ccco2)S(C)(=O)=O)c1 | 88* | 81* | 6 | 0.1 | 0.2
Cc1ccccc1NC(NC(=O)c1cccs1)C(Cl)(Cl)Cl (configuration not stated) | 96* | 99* | 12 | 0 | 0
O=S(=O)(NCc1ccco1)N1CCCCCC1 | 16 | 63* | 4 | 0.8 | 0.4
COc1ccc(C2(O)CCN(Cc3nnnn3Cc3ccc(F)cc3)CC2)cc1 | -2 | -8 | 18 | 1 | 1.1
CCN(CC)S(=O)(=O)c1cccc(-c2nnc(SC(C)C#N)n2Cc2ccccc2)c1 (configuration not stated) | 64* | 61* | 6 | 0.4 | 0.4
COc1ccc(-c2csc(N3CCN(C(=O)c4ccco4)CC3)n2)cc1 | 38 | 10 | 20 | 0.6 | 0.9
O=C(Cn1c(NCCCO)nc2ccccc21)c1ccco1 | 5 | 0 | 34 | 0.9 | 1
COCCN=c1scc(-c2cc(OC)ccc2OC)n1/N=C/c1c[nH]c2ccccc12 | . | . | 5 | . | .
CCCc1cc(=O)oc2cc(C)cc(OC(=O)c3ccco3)c12 | 3 | 8 | 5 | 1 | 0.9
CC(CCc1ccccc1)NC(=O)c1ccco1 (configuration not stated) | . | . | 7 | . | .
COc1cccc(NC(=O)C(Cc2ccccc2)NC(=O)C2CCC(C)CC2)c1 (configuration not stated) | . | . | 9 | . | .
C[N+]1(CC(=O)OCCCc2ccccc2)CCOCC1 | 12 | 7 | 6 | 0.9 | 0.9
COc1ccc(C(=O)NCCN2CCCC2)cc1OC | 9 | -27 | 1 | 0.9 | 1.3
